This note sets out measurements from PubChem BioAssay AID624351 (Southern Research Specialized Biocontainment Screening …, 2012).

Usually inhibition stands for the change of the read-out against control, counted positive when it falls. A word on the IC50: it is the concentration at which inhibition is half-maximal.

Molecules are shown by their SMILES. About 1,400 (58%) of roughly 2,400 compounds were called active. The set was probably picked from earlier hits. This is one part of the list. Values without a mark were called inactive.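 Rule for the calls: active = inhibition of 30% or more at any tested dose; inconclusive = primary hits over the limit that were never retested; inactive = the rest.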

The test in a line: ADP Hunter readout inhibition without MgcRacGAP – biochemical, coupled enzyme counter-screen, artefact control for MgcRacGAP inhibitor project, dose response (AID 624351).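 For inhibition: 0% = median positive control wells and 100% = median negative control wells.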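 Note: signal is the ADP detection kit reading of free GDP without any GAP enzyme.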 Conditions: fluorescence, no MgcRacGAP; series mostly up to 80 µM; inhibition: at the top concentration.
Regarding `CCOc1ccc(C2NC(=O)C(C#N)=C(S)N2c2ccc(C)cc2)cc1OC` (stereo not drawn), the “inhibition” value is 3.45%.

With `Cc1cc(C)nc(SCC(=O)c2ccc(O)c(O)c2)n1`, the IC50 was 38 µM (active).

As to `CCN(Cc1ccncc1)Cc1ccc(OC)cc1OC`, the “inhibition” value is 7.38%.

With `CCN(c1ccccc1)S(=O)(=O)c1ccc(OC)c(NC(=O)CNCCc2ccccc2)c1`, the “inhibition” value is 8.56%.

With `N#CC1(Nc2ccc3c4c(cccc24)CC3)CCCCC1`, the IC50 is 24.3 µM (active).

`COc1cc(/C=N/NC(=S)Nc2cccc(C(=O)O)c2)ccc1O`: the IC50 is 46.3 µM (active).

Regarding `COc1cc(C=C2CN(C)C(=O)C2=O)ccc1O`, the IC50 is 25 µM (active).

Consider `COCCNCC(=O)Nc1ccc(C)c(S(=O)(=O)N2CCCCC2)c1`, for which the “inhibition” value was 17.4%.

In the case of `O=[N+]([O-])c1cccc(CN2CCN(c3cccc4[nH]ccc34)CC2)c1`, the IC50 is 46.7 µM (active).

In the case of `C/C=C/c1ccc(OCCCCN(C)Cc2ccccc2)c(OC)c1`, the “inhibition” value is -10.9%.

`Cc1c(O)ccc(NC(=O)/C=C/c2ccccc2)c1C`: the IC50 was 37.7 µM (active).

Turning to `Cc1ccc(NC(=O)CN2CCC(Cc3ccccc3)CC2)cc1S(=O)(=O)N(C)C`, the “inhibition” value is 7.91%.

On to `COc1ccc(CCNC(=O)CNCC(c2ccccc2)N(C)C)cc1OC` (stereo not drawn), for which the “inhibition” value is 23.1%.

For the compound `CCOc1ccccc1N1CCN(C/C=C/c2ccc(N(C)C)cc2)CC1`, the “inhibition” value was 24.8%.

In the case of `O=C(CNC(=O)c1ccco1)N/N=C/c1ccc(O)cc1O`, the 50% inhibitory concentration (IC50) was 78.5 µM (active).

For `COc1cc(/C=N/NC(=O)CCc2n[nH]c(=O)[nH]c2=O)ccc1O`, the IC50 is 35.4 µM (active).

As to `Cc1ccnc(Nc2nc(-c3ccc(O)c(O)c3)cs2)c1`, the IC50 is 61 µM (active).

Turning to `CCCCc1nc2ccccc2c(NC(=O)CN2CCN(C)CC2)c1CCC`, the “inhibition” value was 22.9% [at 40 µM].

Consider `COc1cc2c(cc1OC)C1(CCCC1)C(N)=C2C#N`, for which the half-inhibitory concentration (IC50) was 57.3 µM (active).

For `CC(=O)N1CCN(c2ccc(NCc3cccs3)cc2)CC1`, the IC50 is 14.7 µM (active).

Regarding `CC(C1SC(=S)NC1=O)C1SC(=S)NC1=O` (stereo not drawn), the “inhibition” value was -10.8%.

Consider `CC[n+]1ccc(/C=C/c2ccc(N(C)C)cc2)c2ccccc21`, for which the IC50 is 47 µM (active).

For the compound `COC(=O)C1CCN(C(=O)COC(=O)/C=C/c2ccc(O)c(OC)c2)CC1`, the IC50 is 44 µM (active).

With `OC1CNc2c(ccc3ccccc23)C1` (stereo not drawn), the IC50 is 16.5 µM (active).

Turning to `COc1cc(/C=C/C(=O)OCC(=O)Nc2c(C)n(C)n(-c3ccccc3)c2=O)ccc1O`, the half-inhibitory concentration (IC50) was 53.6 µM (active).

Consider `CCN(CC)c1ccc(/C=C2/SC(=O)N(C(C)C)C2=O)o1`, for which the IC50 was 58.5 µM (active).

With `CCc1nc(Nc2ccc(N3CCN(C(C)=O)CC3)cc2)c2oc3ccccc3c2n1`, the IC50 was 40.2 µM (active).

`Cc1cccc(NC(=O)CCC(=O)N/N=C/c2ccc(O)cc2O)c1`: the IC50 is 72.4 µM (active).

On to `CC(C)NCC(=O)Nc1c2c(nc3ccccc13)CCC2`, for which the “inhibition” value is 22.6%.

On to `CC1CN(CCCCN2C(=O)c3ccccc3C2=O)CC(C)O1` (stereo not drawn), for which the “inhibition” value is 16.3%.

For `COc1cc(/C=N/NC(=O)c2ccc(N3CCCC3=O)cc2)ccc1O`, the half-inhibitory concentration (IC50) is 31.5 µM (active).

Consider `COc1cc(-c2nc3cnccn3c2Nc2ccc(C)cc2)ccc1O`, for which the IC50 is 45.3 µM (active).

For the compound `Cc1ccc(NC(=O)CNCCCN2CCOCC2)cc1S(=O)(=O)N1CCCCC1`, the “inhibition” value is 21%.

On to `N#C/C(=C/c1ccc2c(c1)OCO2)C(=O)Nc1ccc(O)cc1`, for which the 50% inhibitory concentration (IC50) is 62.6 µM (active).

For the compound `O=C(O)CCCNC(=O)/C=C/c1ccco1`, the “inhibition” value is -3.21%.

On to `COc1cc(C(=S)NCc2ccccc2)cc(Br)c1O`, for which the “inhibition” value is 17.8%.

Consider `S=C(c1ccccc1)N1CCN(c2ccccc2)CC1`, for which the “inhibition” value is 3.57%.

In the case of `COc1ccccc1CNC(=O)C[C@@H]1C[C@H]2c3cc(N(C)C)ccc3O[C@H]2[C@H](CO)O1`, the “inhibition” value was 24.9%.

With `c1cc2c(cc1CN1CCN(C3CCCCCC3)CC1)OCO2`, the “inhibition” value was 23.1%.

Consider `O=C1Nc2ccccc2C1=Nc1ccc2[nH]c3ccccc3c2c1`, for which the IC50 was 23.4 µM (active).

For the compound `CN(C)/N=C/c1ccc(N2CCOCC2)cc1`, the IC50 is 60.4 µM (active).

Consider `COCCNC(=O)COc1ccc(Nc2ccccc2)cc1`, for which the half-inhibitory concentration (IC50) was 62.8 µM (active).

Consider `COc1ccc(CNC(=O)CN(C)Cc2ccc(C(C)(C)C)cc2)cc1`, for which the “inhibition” value was 24.6%.

Turning to `CN=c1scc(C)n1/N=C/c1ccc(O)cc1`, the half-inhibitory concentration (IC50) was 19.3 µM (active).

With `O=C(Oc1ccc2c(c1)OCO2)c1ccc(Br)c(S(=O)(=O)N2CCOCC2)c1`, the “inhibition” value is 5.16%.

For the compound `OCCN1CCN(C(=S)Nc2cccc(C(F)(F)F)c2)CC1`, the “inhibition” value is 18.4%.

`COc1cccc2[nH]c(C(=O)NN)c(N)c12`: the “inhibition” value was 19.8%.

In the case of `COc1ccc(/C=N/Nc2ncnc3sc4c(c23)CCCC4)cc1O`, the 50% inhibitory concentration (IC50) is 69.1 µM (active).

As to `C/C(=N\Nc1nc2ccccc2[nH]1)c1ccc(Cl)s1`, the 50% inhibitory concentration (IC50) was 37.8 µM (active).

As to `O=C(N/C(=C\c1ccc(O)cc1)C(=O)N1CCCCC1)c1ccccc1`, the IC50 was 54.1 µM (active).

As for `COc1ccc(NCc2cc3cc(OC)ccc3[nH]c2=O)cc1`, the “inhibition” value is 22.5%.

Consider `CC1CCCCN1CC(=O)Nc1ccc(N2CCCCCC2)cc1` (stereo not drawn), for which the “inhibition” value is 11.7%.

Turning to `COc1ccc(NC2CCCN(C(=O)C3(C)CCCCC3)C2)cc1` (stereo not drawn), the IC50 was 67.2 µM (active).
